According to PubChem BioAssay (Tox21):
Unmarked numbers belong to inactive results. Entries that show only a call come without a potency. Calls of active or inactive are those of the source. Calls follow the shape of the full dose curve.

biological target: Acetylcholinesterase (Homo sapiens) (UniProt P22303); test: Acetylcholinesterase (AChE) small molecule antagonists: enzyme-based qHTS assay (AID 1347397); settings: Potency: AChE enzyme activity inhibition; outcome: AChE enzyme activity inhibition; series mostly up to 115 µM; also: nearly all actives have a fitted effect of over 55% in size
Description: National Center for Advancing Translational Sciences [NCATS]
Division of Preclinical Innovation [DPI]
U.S. Environmental Protection Agency [EPA]
National Institutes of Environmental Health Sciences [NIEHS]
National Toxicology Program [NTP]
U.S. Food and Drug Administration [FDA]
Acetylcholinesterase (AChE) is the primary cholinesterase in the body that hydrolyzes a key neurotransmitter, acetylcholine. Inhibition of AChE activity can lead to neurotoxicity. The known inhibitors include organophosphorous pesticides (OP), chemical warfare agents, drugs, and various phytochemicals.
An enzyme-based assay with the recombinant human AChE and Amplite Colormetric acetylcholinesterase assay kit (AAT Bioquest, Sunnyvale, CA) was used to evaluate the chemicals in the Tox21 10K library that inhibit AChE activity. The assay uses 5, 5-dithiobis-(2-nitrobenzoic acid) (DTNB) to quantify the thiocholine produced from the hydrolysis of acetylthiocholine by AChE.
Tox21 Assay Protocol Summary:
For the enzyme-based AChE assay, recombinant human AChE (50 mU/mL) in 4 uL/well was dispensed into black, clear-bottom 1536-well plates using a Multidrop Combi dispenser (Thermo Scientific, MA). Then, 23 nL of compound or DMSO (vehicle control) was transferred into the assay plates by a Pintool Station (Wako Automation, CA). The plates were incubated for 30 min at room temperature, followed by the addition of 4 uL of colorimetric detection cocktail solution (DTNB, acetylthiocholine) into each well using a Flying Reagent Dispenser (Beckman Coulter, CA) and then 10 min incubation at room temperature.

Sequence of Acetylcholinesterase (Homo sapiens) (P22303 whole entry, looked up): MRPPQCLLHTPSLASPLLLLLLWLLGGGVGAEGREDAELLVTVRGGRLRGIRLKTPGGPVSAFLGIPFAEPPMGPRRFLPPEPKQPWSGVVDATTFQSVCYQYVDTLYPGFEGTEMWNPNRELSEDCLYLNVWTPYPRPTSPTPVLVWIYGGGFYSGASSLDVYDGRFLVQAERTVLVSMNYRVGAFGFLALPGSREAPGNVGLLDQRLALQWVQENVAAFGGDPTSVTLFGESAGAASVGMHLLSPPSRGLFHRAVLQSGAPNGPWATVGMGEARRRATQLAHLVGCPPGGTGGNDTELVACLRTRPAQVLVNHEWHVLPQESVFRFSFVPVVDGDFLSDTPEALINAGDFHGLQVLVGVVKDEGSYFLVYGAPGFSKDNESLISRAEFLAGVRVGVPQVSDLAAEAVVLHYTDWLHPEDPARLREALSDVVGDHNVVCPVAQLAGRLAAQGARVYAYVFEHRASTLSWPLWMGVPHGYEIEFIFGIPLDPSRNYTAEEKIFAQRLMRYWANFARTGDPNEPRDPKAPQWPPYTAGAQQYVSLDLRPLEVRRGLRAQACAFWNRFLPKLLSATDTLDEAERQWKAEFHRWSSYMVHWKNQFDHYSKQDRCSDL

Structure (SMILES)	Potency	activity change, negative = inhibition
O=c1c(O)c(O)c1=O	inactive	
NC(=O)c1cccc([N+](=O)[O-])c1	inactive	
COC(=O)c1ccc2cc(C(=O)OC)ccc2c1		-0.273% [at 23.6 µM]
CC[C@@]1(O)C(=O)OCc2c1cc1n(c2=O)Cc2cc3c(CN(C)C)c(O)ccc3nc2-1	inactive	
c1ccc(Nc2cccc3ccccc23)cc1	inactive	
CCC(=O)O	inactive	
CCOC(=O)C(=O)CCCCCCl	inactive	
CC(C)c1ccc(C(C)C)cc1	inactive	
ClCCl	inactive	
O=C1NCC2(CCN(CCc3ccccc3)CC2)O1	inactive	
CCN1C=CN(C)C1C (stereo not given)	inactive	
NS(=O)(=O)c1ccc(C(=O)O)cc1	inactive	
CC(C)CCCCCCCOC(=O)CCCCC(=O)OCCCCCCCC(C)C	inactive	
CCCCCCCCCCCCc1ccccc1	inactive	
CCCCCCOCCO	inactive	
C#Cc1ccc(-c2ccccc2F)cc1	inactive	
COc1cc(C(=S)N2CCOCC2)cc(OC)c1OC	inactive	
Cc1ccc(N(C)C)cc1	inactive	
CN=C(N)NC(=O)Nc1c(C)cccc1C	inactive	
COc1ccc(OC)c(C(O)CNC(=O)CN)c1 (stereo not given)	inactive	

Structure (SMILES)	Potency	activity change, negative = inhibition
CCC(C)(O)CCCC(C)C (stereo not given)	inactive	
Cc1ccc(C(=O)c2ccccc2)cc1	inactive	
c1cc(C(c2ccc(OCC3CO3)cc2)c2ccc(OCC3CO3)cc2)ccc1OCC1CO1 (stereo not given)	inactive	
Cc1ccc(-c2cc(C(F)(F)F)nn2-c2ccc(S(N)(=O)=O)cc2)cc1	inactive	
Clc1ccc(Sc2cc(Cl)c(Cl)cc2Cl)cc1	inactive	
Nc1cccc(C(F)(F)F)c1	inactive	
CC[C@]1(O)C[C@H]2CN(CCc3c([nH]c4ccccc34)[C@@](C(=O)OC)(c3cc4c(cc3OC)N(C=O)[C@H]3[C@@](O)(C(=O)OC)[C@H](OC(C)=O)[C@]5(CC)C=CCN6CC[C@]43[C@@H]65)C2)C1	inactive	
CC(C)CCCCCOC(=O)CCS	inactive	
O=C(CO)[C@@H](O)[C@H](O)[C@H](O)CO	inactive	
O=C(NCCN1CCOCC1)c1ccc(Cl)cc1	inactive	
CC(C)(C)c1ccc(S)cc1	inactive	
CC(CCO)CC(C)(C)C (stereo not given)	inactive	
O=C(O[C@@H]1Cc2c(O)cc(O)cc2O[C@@H]1c1cc(O)c(O)c(O)c1)c1cc(O)c(O)c(O)c1	inactive	
CC(=O)Oc1c(C)c(C)c2c(c1C)CC[C@@](C)(CCC[C@H](C)CCC[C@H](C)CCCC(C)C)O2	inactive	
O=NN(CCCl)C(=O)NC1CCCCC1	inactive	
C=CCOCC(CO)(COCC=C)COCC=C	inactive	
CC(C)(C#N)Nc1nc(Cl)nc(NC2CC2)n1	inactive	
O=C1c2ccccc2C(=O)c2cc(S(=O)(=O)O)ccc21	inactive	
C#CC(C)(CC)OC(=O)c1ccccc1C(=O)O (stereo not given)	inactive	
CC(C)Cc1ccc(C(C)C(=O)O)cc1 (stereo not given)	inactive	
